Measurements: PubChem BioAssay (NCI)
The panel holds about 83,000 compounds, 20% with a hit somewhere; the sample as a whole holds those more often.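 Note: values are percent growth. 100 is the growth of untreated cells, values between 100 and 0 indicate rising inhibition; between -100 and 0 indicates cell death.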 A number with no mark means an inactive call. Activity calls are given as the source filed them. The calls were made as follows: active = growth percent below 10; inactive = the rest.

Legend:
Assay in all cases: NCI-60 one-dose screen, 48 h (100 = growth as untreated, 0 = no growth, -100 = all killed)
Settings in all cases: 10 µM unless noted
SR leukemia = system: SR leukemia
RPMI-8226 leukemia = system: RPMI-8226 leukemia
OVCAR-8 ovarian = system: OVCAR-8 ovarian
OVCAR-5 ovarian = system: OVCAR-5 ovarian
OVCAR-4 ovarian = system: OVCAR-4 ovarian
SK-OV-3 ovarian = system: SK-OV-3 ovarian
IGROV1 ovarian = system: IGROV1 ovarian
OVCAR-3 ovarian = system: OVCAR-3 ovarian
HS 578T breast = system: HS 578T breast
NCI/ADR-RES ovarian = system: NCI/ADR-RES ovarian
T-47D breast = system: T-47D breast
BT-549 breast = system: BT-549 breast
MDA-MB-435 melanoma = system: MDA-MB-435 melanoma
SW-620 colon = system: SW-620 colon
MCF7 breast = system: MCF7 breast
HCT-116 colon = system: HCT-116 colon
HCC-2998 colon = system: HCC-2998 colon
KM12 colon = system: KM12 colon

Row | SMILES | growth (SR leukemia) | growth (RPMI-8226 leukemia) | growth (OVCAR-8 ovarian) | growth (OVCAR-5 ovarian) | growth (OVCAR-4 ovarian) | growth (SK-OV-3 ovarian) | growth (IGROV1 ovarian) | growth (OVCAR-3 ovarian) | growth (HS 578T breast) | growth (NCI/ADR-RES ovarian) | growth (T-47D breast) | growth (BT-549 breast) | growth (MDA-MB-435 melanoma) | growth (SW-620 colon) | growth (MCF7 breast) | growth (HCT-116 colon) | growth (HCC-2998 colon) | growth (KM12 colon)
1 | CCCCCCNc1cc(C)nc2ccc(OC)cc12 | 23.2% | 34.4% | 65.3% | 64.4% | 55% | 73.8% | 55.5% | 65.8% | 87% | 45.1% | 52.1% | 75.5% | 64.6% | 68.7% | 58.8% | 28.5% | 48.4% | 66.3%
2 | O[C@H]1CO[C@H]2[C@@H]1OC[C@@H]2Oc1ccc(Nc2nc(Nc3ccc(F)c(Cl)c3)ncc2F)cc1Cl | 110% | 116% | 111% | 105% | 96.9% | 110% | 102% | 103% | 98.7% | 97.6% | 110% | 105% | 93.1% | 98.2% | 88.3% | 105% | 101% | 108%
3 | COc1ccc(-c2cncnc2N)cc1OC | 102% | 96.8% | 105% | 110% | 108% | -40.5% (active) | 111% | 115% | 107% | 105% | -95.7% (active) | 99.2% | 104% | 101% | 103% | 94.8% | 103% | 109%
4 | CCCCCCNC(=O)c1cc(NCc2cc(O)ccc2O)ccc1O | 7.38% (active) | -12.3% (active) | 30.9% | 77.5% | 66.5% | 74.5% | 70.7% | 27.4% | 70.5% | 59.2% | 21.3% | 22.4% | 71.5% | 76.8% | 54.9% | 75% | 105% | 69.1%
5 | C[C@@H]1CC[C@@H]2[C@@H]1[C@H](OC(=O)/C=C/c1ccccc1)[C@]1(CCCOCCOCCOCCOC(=O)CCCC[C@@H]3SC[C@@H]4NC(=O)N[C@@H]43)C[C@@H](OC(=O)CO)[C@@]2(C)O1 | 88.3% | 112% | 113% | 101% | 95.7% | 102% | 107% | 104% | 99.5% | 105% | 92.4% | 99.4% | 99.7% | 102% | 102% | 92.7% | 104% | 102%
6 | COc1cc(C(=O)Nc2cc(O)c(CC=C(C)C)c(O)c2)cc2c1O[C@]1(C)CC[C@@H](O)C(C)(C)[C@H]1C2 | 14.2% | -24.3% (active) | 31.3% | 53% | 58.6% | 16.5% | 61.1% | 27.7% | 10.3% | 81.3% | 3.79% (active) | 29.6% | 24.9% | 7.03% (active) | 6.62% (active) | 13.2% | 7.4% (active) | 18.2%
7 | NC(N)=N/N=C/CO | 92% | 103% | 103% | 104% | 96% | 102% | 108% | 107% | 112% | 95.5% | 108% | 96.7% | 106% | 106% | 98.3% | 94.1% | 119% | 102%
8 | C[C@@H]1C(=O)N(C[C@H](Cc2ccccc2)N(Cc2ccccc2)Cc2ccccc2)[C@]1(Cc1ccccc1)C(=O)OC(C)(C)C | 56.2% | 36.8% | 66.7% | 109% | 28.8% | 73.1% | 77.5% | 54.5% | 73% | 69% | 47.4% | 85.7% | 76.5% | 63.7% | 50.6% | 40.6% | 84.5% | 62.4%
9 | C=C(Cl)COC(=O)C(C)(C)O | 91.2% | 99.5% | 98.7% | 102% | 93.3% | 97.2% | 109% | 109% | 110% | 95.2% | 99.1% | 104% | 104% | 107% | 93.3% | 99.4% | 102% | 102%
10 | C=CC(=O)N[C@@H](Cc1ccc(-c2cc(Cl)cc(Cl)c2)cc1)[C@@H](O)[C@H](O)C(=O)O | 92.8% | 105% | 85.9% | 86.8% | 99.9% | 91.6% | 105% | 114% | 92.9% | 95.6% | 96.1% | 91.9% | 102% | 101% | 93.5% | 91.5% | 87.3% | 102%
11 | CCC(C)NCc1ccccc1 (centres undefined) | 104% | 95.7% | 102% | 114% | 109% | 101% | 109% | 104% | 105% | 98.1% | 89.4% | 95.2% | 108% | 101% | 102% | 91.8% | 102% | 100%
12 | Cc1nn(-c2ccccc2)c2c1C(c1ccc([N+](=O)[O-])cc1)C(C#N)=C(N)O2 (centres undefined) | 91.5% | 74.1% | 90.9% | 106% | 100% | 107% | 82.9% | 122% | 103% | 104% | 98.4% | 123% | 121% | 119% | 96.7% | 95.8% | 105% | 109%
13 | N#Cc1c(-c2ccccc2)nc(SCC2CO2)nc1N1CCOCC1 (centres undefined) | 72.5% | 47.9% | 81.8% | 60.8% | 71.1% | 28.1% | 38.1% | 61.7% | 50% | 76.2% | 15.4% | 11.4% | 69.3% | 84.4% | 44.8% | 95% | 101% | 87.1%
14 | CCN(CC)CCOC(=O)N1c2ccccc2Sc2ccccc21 | 98.6% | 85.6% | 101% | 101% | 101% | 98% | 94.1% | 107% | 91.7% | 96.1% | 94% | 92.1% | 98.7% | 94.4% | 99.5% | 81.7% | 102% | 99.3%
15 | CCCCCCCCN(CCCCCCCC)C(=N)c1ccnc2ccccc12 | -56.6% (active) | -47.7% (active) | -66.1% (active) | -57.2% (active) | -67.1% (active) | -27.8% (active) | -66.5% (active) | -93% (active) | -32% (active) | -72.5% (active) | -62.9% (active) | 66.2% | -82.3% (active) | -68.1% (active) | -74.6% (active) | -92.3% (active) | -84.1% (active) | -82.7% (active)
16 | CN1CCN(CCCOc2ccc3nc(Nc4cc(Cl)cc(Cl)c4)ccc3c2)CC1 | -54.8% (active) | -35.1% (active) | -47.3% (active) | -57.4% (active) | -23.9% (active) | -59% (active) | -46.8% (active) | -80.5% (active) | -34.7% (active) | -34.8% (active) | -68.6% (active) | -43.2% (active) | -87.1% (active) | -82.1% (active) | -89.2% (active) | -78.2% (active) | -89.2% (active) | -88.7% (active)
17 | Nc1nc(N)c(-c2ccc(Cl)cc2)c(/C=C/c2ccc([N+](=O)[O-])cc2)n1 | 44% | 67% | 89.2% | 108% | 77.3% | 114% | 22.4% | 75.9% | 60.5% | 68.3% | 84.7% | 92.3% | 41.9% | 26.4% | 82.2% | 48.9% | 77.6% | 83.1%
18 | CC(C)(O)c1cccc(F)c1 | 96.9% | 103% | 107% | 99.3% | 112% | 135% | 104% | 127% | 103% | 102% | 140% | 104% | 103% | 103% | 98.4% | 93.8% | 105% | 103%
